DT40 TDP1 no CPT: qHTS for Inhibitors of human tyrosyl-DNA phosphodiesterase 1 (TDP1): qHTS in cells in absence of CPT; DT40 Tdp1-/- hTDP1 cells, no CPT, ATP luminescence, 48 h; Potency, µM (titrated, usually from 46.2 µM), without a hit: at the top dose activity change, negative = growth inhibition, actives largely listed as inhibitors; actives 15% (n = 420,000); AID 686978, 2013; further: potency means the concentration at half of the fitted maximal effect; nearly all actives have a fitted effect of over 55% in size
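Camptothecin absent (DMSO only). Human TDP1-complemented DT40 knockout cells, 400 cells/well, 37 °C for minimum 48 hr; ATP measured via CellTiter-Glo, 30 min dark incubation, luminescence.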
DT40 TDP1 CPT: growth inhibition of DT40 Tdp1-/-;hTDP1 cells with camptothecin (screen for TDP1 inhibitors). chicken DT40 Tdp1-/-;hTDP1 cells + 20 nM CPT, ATP luminescence, 48 h. Potency, µM (highest dose often 46.2 µM), for the others: at the top dose activity change, negative = growth inhibition, hits mostly inhibitors. actives 12% (n = 420,000); further: potency means the concentration at half of the fitted maximal effect; nearly all actives have a fitted effect of over 55% in size
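Cell growth measured by CellTiter-Glo luminescence after a minimum 48 h, 37 C compound exposure with 20 nM CPT in Tdp1-knockout DT40 cells stably expressing hTDP1, seeded 400/well; qHTS titration format.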
ALOX12 inh: ALOX12 (human) lipoxygenase inhibition | purified 12hLO, xylenol orange hydroperoxide absorbance | Potency, µM (doses to about 108 µM), inactives show at the highest dose activity change, negative = inhibition, most hits filed as inhibitors | actives 1.1% (n = 580,000) | AID 1671190; further: potency means the concentration at half of the fitted maximal effect
Target sequence (P18054 whole entry, looked up): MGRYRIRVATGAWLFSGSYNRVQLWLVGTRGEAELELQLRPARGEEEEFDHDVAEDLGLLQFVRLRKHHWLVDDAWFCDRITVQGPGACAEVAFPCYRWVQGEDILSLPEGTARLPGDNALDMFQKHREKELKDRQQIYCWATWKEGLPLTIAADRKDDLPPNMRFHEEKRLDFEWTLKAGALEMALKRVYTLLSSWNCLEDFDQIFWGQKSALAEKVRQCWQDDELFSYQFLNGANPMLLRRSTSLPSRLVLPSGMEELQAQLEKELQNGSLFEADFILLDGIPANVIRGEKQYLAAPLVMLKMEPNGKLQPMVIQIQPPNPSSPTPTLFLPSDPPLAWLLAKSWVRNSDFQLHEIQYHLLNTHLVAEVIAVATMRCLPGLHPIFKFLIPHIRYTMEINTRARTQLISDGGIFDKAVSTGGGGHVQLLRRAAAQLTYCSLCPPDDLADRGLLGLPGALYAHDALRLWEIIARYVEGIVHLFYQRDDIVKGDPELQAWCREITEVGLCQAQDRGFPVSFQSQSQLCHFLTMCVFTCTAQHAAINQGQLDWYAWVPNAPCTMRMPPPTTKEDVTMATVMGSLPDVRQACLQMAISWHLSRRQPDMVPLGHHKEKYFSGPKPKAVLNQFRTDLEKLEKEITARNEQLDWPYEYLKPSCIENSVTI
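Purified human 12hLO at 150 nM in 25 mM Hepes, 0.01% Triton X-100, pH 7.0, preincubated 15 min at room temperature with compound. Reaction started with 40 uM arachidonic acid, 30 min at room temperature. Hydroperoxide measured by Fe-xylenol orange, 573/405 nm absorbance ratio.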
HT1080 IDH1KD tx: toxicity to HT-1080 IDH1 knockdown cells (counter line); HT-1080 IDH1 knockdown viability, ATP luminescence, 48 h; Potency, µM (titrated, usually from 46.1 µM), for inactives: at the highest dose activity, negative = toxicity, most hits filed as cytotoxic; actives 2% (n = 360,000);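 further: potency means the concentration at half of the fitted maximal effect; 0% = DMSO wells and -100% = cell-free medium wells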
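In this qHTS, HT-1080 cells depleted of IDH1 are exposed for 48 h at 37 °C to compound titrations. Toxicity is scored from CellTiter-Glo luminescence, with DMSO as full viability and medium alone as none.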
IL-1B inflam inh: inhibitors of inflammasome signaling (IL-1 beta secretion); THP-1 LPS/ATP IL-1B secretion, AlphaLISA, 16 h; active compounds read low; activity change, % at 57.5 µM; actives 4.7% (n = 360,000); AID 743279; in the data active means activity change below about -50%; inconclusive means mostly about -30% to -49%
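Secreted IL-1B measured by AlphaLISA bead assay after 16 h compound exposure of THP-1 cells; compounds (final up to 57.5 uM) added 1 h before LPS (250 ng/mL) and ATP (1.25 mM) stimulation; lower signal means less secretion.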
HT1080NT lethal: kills 2HG-producing HT-1080-NT fibrosarcoma cells | Potency, µM (series often up to 46.1 µM), for the others: top-dose activity, negative = less viability, usual class: cytotoxic | actives 1.6% (n = 360,000) | AID 686970 | HT-1080-NT fibrosarcoma viability, CellTiter-Glo ATP luminescence, 48 h;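 further: NT is the 2HG producing partner of a matched IDH1 knockdown line; potency means the concentration at half of the fitted maximal effect; 0% = DMSO-treated cells and -100% = media-only wells without cells; nearly all actives have a fitted effect of over 55% in size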
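Viability of the 2HG-overproducing fibrosarcoma line after 48 hours of compound exposure at 37 degrees C was determined by luminescence with CellTiter-Glo, and concentration-effect curves were then fitted and categorized.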
* = called active by the depositor; i = inactive; ? = inconclusive; . = not tested or not shown; [ ] = remark or other dose. Shown is part of a subset that was picked to be rich in hits. Unless noted, the call rests on the fitted dose curve; in most records, active means well fitted curve in the direction sought with a large enough effect; inconclusive means small, poorly fitted or top-dose-only effect, or another doubt; inactive means no such curve, though single readings can be large; an effect the other way counts as inactive or inconclusive. Unless noted, on the % scale 0 is the no-effect control and ±100 the full control effect.

SMILES | DT40 TDP1 no CPT | DT40 TDP1 CPT | ALOX12 inh | HT1080 IDH1KD tx | IL-1B inflam inh | HT1080NT lethal
COc1cc(Nc2ncc3c(n2)CCN(Cc2ccc(OC(C)C)c(OC)c2)C3)cc(OC)c1 | 13µM* | 16.4µM* | -26.6% | . | . | .
O=C(CCCc1ccccc1)NCc1ccco1 | . | . | 6.3% | . | . | .
Cc1ccc(-c2n[nH]c(=O)c3ccccc23)cc1N | -23.2% | ? | 0.0% | ? | 21.4 | -25.1%
CCC1CCCCN1CCCNC(=O)CSc1nc2nc(C)c(Cc3ccc(C)cc3)c(C)n2n1 (stereo unspecified) | ? | 23.1µM* | 17.2% | ? | ? | ?
CCN1CCCC1CNC(=O)c1cc2c(-c3ccc(Cl)cc3)nn(C)c2s1 (stereo unspecified) | 18.4µM* | 18.4µM* | . | 20.6µM* | -84.8* | 25.9µM*
COc1cccc(N(C(=O)c2ccco2)C(C(=O)NC2CCCC2)c2ccc(N(C)C)cc2)c1 (stereo unspecified) | 16.4µM* | ? | 22.3% | 1.3% | -3.5 | -0.4%
O=C(CSc1nc(=O)n(CCN2CCOCC2)c2c1CCC2)Nc1ccc(OC(F)(F)F)cc1 | -24.6% | 13.2% | ? | -14.4% | -74.7* | ?
CC(NC(=O)c1cc(-c2ccncc2)cn1C)c1ccc(F)cc1 (stereo unspecified) | . | . | 29.6% | . | . | .
CN(C)CCNC(=O)c1cccc2ccc(-c3ccc(-c4ccccc4)cc3)nc12 | ? | ? | 39.8µM* | ? | -57.3* | -4.1%
O=C(Nc1cccnc1Cl)c1cnn2c1NC(=C1CC1)C=C2C(F)F | 8.91µM* | ? | . | . | . | .
CCCCC(=O)NC(c1ccccc1Cl)c1ccc2cccnc2c1O (stereo unspecified) | 6.51µM* | 8.2µM* | 3.9% | ? | 121.4 | ?
O=C(COc1ccc(F)cc1)Nc1ccc2oc(-c3cccc(Cl)c3)nc2c1 | . | . | 0.8% | . | . | .
O=S(=O)(NC1CC(NS(=O)(=O)OCC(Cl)(Cl)Cl)C2CCCCC12)OCC(Cl)(Cl)Cl (stereo unspecified) | 14.6µM* | 14.6µM* | . | ? | -18.9 | ?
CCCOC(=O)COc1ccc2c(=O)c(-c3ccccc3)coc2c1 | . | . | 30.8% | . | . | .
CCn1c(Cn2nnc(-c3ccccc3)n2)nnc1SCC(=O)N1CCOCC1 | -0.5% | -3.4% | 0.0% | -3.0% | -6.2 | -5.2%
COc1ccc(-c2nc3cc(NC(=O)CC(C)C)ccc3o2)cc1 | . | . | 7.7% | . | . | .
COc1ccc2cc(C(=O)C3CCCN(C(=O)c4cnn(C(C)C)c4)C3)ccc2c1 (stereo unspecified) | ? | 25.9µM* | 0.0% | -2.2% | 13.9 | 2.4%
CC(Sc1nnc2c(Cl)cc(C(F)(F)F)cn12)c1ccccc1 (stereo unspecified) | . | . | 5.4% | . | . | .
COc1ccc2cc(C#N)c(NC(C)C)nc2c1 | ? | -27.9% | -7.7% | -0.6% | -12.2 | -0.5%
C=CC[n+]1c(C)csc1Nc1ccc(C)cc1 | ? | -1.5% | ? | 9.6% | -2.2 | 14.8%
Cc1cc(C(=O)Nc2cccc(-c3nc(CNC(=O)c4sc(C)nc4C)c(C)o3)c2)c(C)o1 | 20.6µM* | 7.2%[9.04 µM] | ? | . | . | .
Cc1ccc(-c2cc3ccccn3c2C=O)cc1C | . | . | 15.8µM* | . | . | .
Cc1c(NC(=O)Nc2cc(Cl)ccc2Cl)c(=O)n(-c2ccccc2)n1C | -4.4% | 1.1% | 301.8% | 10.8% | i | 3.6%
CC(C)C(=O)Nc1ccc(Cl)c(Cl)c1 | . | . | 11.4% | . | . | .
Cc1ccc(C)c(NC(=O)CN(C)C(=O)COc2cccc(F)c2)c1 | . | . | -3.3% | . | . | .
SMILES | DT40 TDP1 no CPT | DT40 TDP1 CPT | ALOX12 inh | HT1080 IDH1KD tx | IL-1B inflam inh | HT1080NT lethal
O=[N+]([O-])c1ccc(-c2csc(Nc3ccccc3)[n+]2Cc2ccccc2)cc1 | 20.6µM* | 20.6µM* | ? | -1.2% | -7.1 | -1.1%
COc1ccc(S(=O)(=O)N2CCC(c3noc(-c4ccncc4)n3)C2)cc1 (stereo unspecified) | . | . | 38.9% | . | . | .
O=C(NCc1cccc(F)c1)c1ccc2nc(CCc3ccccc3)oc2c1 | ? | 20.6µM* | -4.0% | . | . | .
O=C(CCc1ccsc1)NC1CCN(Cc2cccc(C(F)(F)F)c2)CC1 | . | . | -18.7% | . | . | .
Cc1c(C)c2cc(Cl)c(O)c(CN3CCN(C)CC3)c2oc1=O | -18.6% | -28.6% | -0.1% | 13.1% | -18.6 | ?
CN(C)c1ccc(Sc2ccc3nc(N)nc(N)c3c2)cc1 | 0.651µM* | 1.84µM* | ? | 1.64µM* | -15.5 | 2.31µM*
Cc1cc(N2CCN(c3ccccn3)CC2)n2cc(-c3ccccc3)nc2n1 | 18.4µM* | 20.6µM* | ? | -17.4% | -10.1 | -5.1%
CN(C)c1cccc2c(C(=O)c3ccccc3)ccc(N(C)C)c12 | . | . | 6.6% | . | . | .
Cc1nn(-c2cc(N3CCN(C(=O)c4ccc(F)cc4)CC3)ccc2[N+](=O)[O-])c(=O)c2ccccc12 | . | . | -40.5% | . | . | .
CCN(CC)C(=O)N1CCC2(CC1)C(OC)C(=O)N2c1cccc(F)c1 (stereo unspecified) | . | . | 26.6% | . | . | .
O=C(c1ccc(CS(=O)c2ccccc2Cl)o1)N1CCN(c2ccccc2F)CC1 (stereo unspecified) | 1.3µM* | 1.3µM* | 0.0% | . | . | .
COc1ccc2[nH]cc(C(=O)C(=O)N3CCCCC3)c2c1 | -3.0% | -10.5% | -15.4% | -6.7% | -16.3 | -3.0%
O=C(NCc1cccc(F)c1)c1ccc(CS(=O)c2ccccc2Cl)o1 (stereo unspecified) | 23.1µM* | 16.4µM* | -22.8% | . | . | .
N#Cc1ccccc1S(=O)(=O)N1CCN(Cc2cc3c(cc2Br)OCCO3)CC1 | ? | 16.4µM* | ? | -18.2% | -1.0 | -0.1%
CCOC(=O)c1cc2cccc(OC)c2o1 | . | . | -34.0% | . | . | .
O=S(=O)(c1ccccc1)c1nc(-c2cccs2)oc1NCc1cccnc1 | -9.4% | -10.3% | ? | -16.2% | -10.4 | -13.4%
Cc1cc(C)cc(N2C(=O)CS(=O)(=O)C23C(=O)N(Cc2ccc(F)cc2)c2ccc(C)cc23)c1 (stereo unspecified) | 20.6µM* | 18.4µM* | ? | . | . | .
CCn1c(CC(=O)Nc2ccc(F)cc2)nnc1SCC(=O)Nc1ccc2ccccc2c1 | . | . | 12.4% | . | . | .
Cc1cc(OCC(=O)NCCc2c[nH]c3ccccc23)c2c(C)cc(=O)oc2c1 | ? | ? | 22.1% | 0.9% | -90.2* | 8.3%
COc1ccc(-c2cc(N3CCCC(NC(=O)c4ccc(Br)o4)C3)n[nH]2)cc1 (stereo unspecified) | . | . | 32.0% | . | . | .

Screening results from PubChem BioAssay.
